PubChem BioAssay (NCI)
The panel holds about 79,000 compounds, 15% with a hit somewhere; the sample as a whole holds those more often. Values without a mark were called inactive. The source made the active and inactive calls. No stated cut-off is given here; in the data, active means growth inhibition above about 70%; inactive means the rest.

Experiments:
[1] = NCI Yeast Anticancer Drug Screen. Data for the rad50 strain (AID 155);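 further: 0% = growth of vehicle-only cultures of the same strain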; conditions: S. cerevisiae rad50 strain growth inhibition; at 50.0 µM; active compounds read high
In short: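 Growth of the mutant yeast was measured after compound exposure and referenced to vehicle-treated cultures.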

[2] = NCI Yeast Anticancer Drug Screen. Data for the mec2-1 strain (AID 157); conditions: S. cerevisiae mec2-1 strain, at 50.0 µM, active compounds read high
In short: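 mec2-1 yeast strain, carrying an alteration in DNA damage repair or cell cycle control, was exposed to compounds; growth inhibition was measured relative to vehicle-treated controls.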

[3] = NCI Yeast Anticancer Drug Screen. Data for the sgs1 mgt1 strain (AID 161);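 further: 0% = growth of cultures given vehicle only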; conditions: S. cerevisiae sgs1 mgt1 strain, at 50.0 µM, active compounds read high
In short: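 Compounds are added to genetically altered yeast, and growth is compared with cultures given vehicle alone to give percent inhibition.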

[4] = NCI Yeast Anticancer Drug Screen. Data for the cln2 rad14 strain (AID 165);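 further: 0% = growth equal to vehicle treated cultures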; conditions: S. cerevisiae cln2 rad14 strain, at 50.0 µM, active compounds read high
In short: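 Yeast carrying cln2 and rad14 alterations (cell cycle control and DNA damage repair) were exposed to compounds. Growth inhibition was measured against vehicle-treated controls.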

[5] = NCI Yeast Anticancer Drug Screen. Data for the bub3 strain (AID 167); conditions: S. cerevisiae bub3 mutant strain, at 50.0 µM, active compounds read high
In short: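 Whole-cell yeast assay. The mutant strain was incubated with compounds, and growth inhibition was determined by comparison with vehicle-treated cells.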

[6] = NCI Yeast Anticancer Drug Screen. Data for the mlh1 rad18 strain (AID 175); conditions: S. cerevisiae mlh1 rad18 strain growth inhibition; at 50.0 µM; active compounds read high
In short: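 Growth inhibition of the yeast strain was measured after compound exposure and expressed relative to vehicle-treated controls. The strain carries defined defects in DNA damage repair.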

Row | SMILES | growth inhibition [1] | growth inhibition [2] | growth inhibition [3] | growth inhibition [4] | growth inhibition [5] | growth inhibition [6]
1 | Nc1ncnc2c1nc(-c1ccccc1)n2C1OC(CO)C(O)C1O (configuration not stated) | 27.4% | 35.2% | -10.7% | 9.75% | 35.5% | 34.4%
2 | OCc1ccccc1O | -1.7% | 6.25% | -6.55% | 25.8% | -0.7% | 11.2%
3 | COC(=O)c1c(C(=O)Nc2ccc(Cl)cc2)c(C)n(NC(N)=O)c1C | -6.45% | 8.8% | 6.9% | -45.5% | 1.15% | 3.95%
4 | Cc1[nH]n(-c2ncc(C#N)c(=O)[nH]2)c(=O)c1CCO | -8.75% | -34.1% | -16% | -31.9% | -11.8% | -71.3%
5 | CCCCNS(=O)(=O)c1ccc(C)cc1 | -24.6% | -26.4% | -23% | -42.7% | -22% | -21.3%
6 | CSc1nnc(SCc2nn3c(=O)cc(C)nc3s2)s1 | -7.9% | -0.85% | 0.4% | 10% | 5.55% | 10.6%
7 | CC1=NN(c2cccc([N+](=O)[O-])c2)C(=O)C1 | 13.9% | -25% | 10.7% | -5.7% | 16.8% | 32.6%
8 | Cc1ccc(S(=O)(=O)OC/C(=C(/c2ccccc2)c2ccc(Cl)cc2)c2ccccc2)cc1 | 96.8% (active) | 97.5% (active) | 95.8% (active) | 87.3% (active) | 95.3% (active) | 96.6% (active)
9 | Cc1ccc(S(=O)(=O)C(Sc2ccccc2)=S=NC(C)(C)C)cc1 | 89.8% (active) | 81.5% (active) | 89.3% (active) | 53.4% | 81.8% (active) | 91.8% (active)
10 | COc1cc2c(cc1OC)C(c1ccccc1[N+](=O)[O-])=NCC2 | 0.2% | -0.8% | 29.7% | 11.7% | 22.5% | 15.2%
11 | CC(C)C1CC(O)C(C)C(C(C)C)C1 (configuration not stated) | 4.05% | -17.5% | -12.9% | -28.2% | -1.65% | -20.6%
12 | O=[N+]([O-])c1ccc(OS(=O)(=O)Cc2ccccc2)cc1 | 3.8% | -9.35% | 8.95% | -36.6% | 3.95% | -9.25%
13 | CO/C=C(/C#N)S(=O)(=O)/C(C#N)=C/OC | 32.5% | 37.3% | 34% | 4.65% | 24.9% | 15.9%
14 | COc1ccc(-c2cc(C(=O)Nc3cc(Cl)cc(Cl)c3)c3ccccc3n2)cc1 | -13.7% | -18.6% | -25.8% | -0.85% | -17.6% | 1.55%
15 | COc1ccc(Cc2cc(OC)c(OC)c(OC)c2)cc1O | 2.2% | 11.4% | -16.4% | -22.1% | 19.9% | -21.2%
16 | CCOC(=O)C(C#N)C1=CC(=O)C(=O)c2ccc(O)cc21 (configuration not stated) | -4.8% | -7.65% | -1.15% | 27% | 16.6% | 0.45%
17 | COc1cc2c(cc1O)CCN[C@@]21CS[C@H]2c3c(OC(C)=O)c(C)c4c(c3C(COC1=O)N1C2C2NC(Cc3cc(C)c(OC)c(O)c32)[C@@H]1O)OCO4 (some centres not stated) | 91.5% (active) | 94% (active) | 93.7% (active) | 91.5% (active) | 92.2% (active) | 91.2% (active)
18 | N#Cc1c(O)c(-c2ccccc2)c(=O)n2c1[nH]c1ccccc12 | -11.7% | -9.9% | -13.6% | 14.9% | 2.6% | -12.3%
19 | COc1cc(NC(=O)CCN2CCOCC2)c2ncccc2c1 | 41.6% | 3.6% | 12.8% | -29.4% | 18.9% | 43%
20 | CSCCC(NC(C)=O)C(C)=O (configuration not stated) | 5.75% | -9.35% | -3.55% | -21.3% | -7.15% | 7.9%
21 | Cc1cc(=O)oc2c1c(C)nn2-c1cccc(Cl)c1 | -14.5% | -13.2% | 4.05% | -60.9% | -5.1% | -1.85%

Row | SMILES | growth inhibition [1] | growth inhibition [2] | growth inhibition [3] | growth inhibition [4] | growth inhibition [5] | growth inhibition [6]
22 | CCCCc1c2cnccc2c(CCCC)c2c1[nH]c1ccccc12 | 88.8% (active) | 90.3% (active) | 91.8% (active) | 81.9% (active) | 89.2% (active) | 88.2% (active)
23 | C=CCN(CC=C)CCNc1cc(C)nc(Nc2nc3ccc(Cl)cc3[nH]2)n1 | 90.6% (active) | 50.4% | 93.2% (active) | 82% (active) | 24.9% | 91.5% (active)
24 | CCCC1OC(c2ccc(OC)cc2)OCC1CC (configuration not stated) | 2.65% | 0.95% | -0.3% | -16.4% | 30.9% | -0.75%
25 | CC1=NN(C(=O)CC(=O)Nc2cccc(Cl)c2)C(=O)C1N=Nc1ccc(S(=O)(=O)c2ccc(N=NC3C(=O)N(C(=O)CC(=O)Nc4cccc(Cl)c4)N=C3C)cc2)cc1 (configuration not stated) | 36.5% | 15.2% | 23.4% | -1.9% | -25.4% | 22.4%
26 | Cc1cc2nccnc2cc1C | -48.8% | -65.8% | -31.4% | -3.4% | -65.5% | -23.2%
27 | COc1ccc(C2=C(OC(C)=O)c3cccn3-c3ccccc3S2)cc1 | -34.5% | -49.9% | -28.8% | -45.9% | -45.8% | 2.15%
28 | NC(Cc1ccccc1)C(=O)NCC(=O)Oc1ccc([N+](=O)[O-])cc1 (configuration not stated) | 36.5% | 20.4% | 20.1% | 18.1% | 2.35% | 23.1%
29 | Clc1ncnc2c1cnn2-c1ccccc1 | -4.05% | -8.55% | 1.05% | -30.9% | -2.55% | -6.1%
30 | CCCNN(CCC)C(N)=O | 0.6% | 13.7% | -5.75% | 2.75% | 24.1% | -7.25%
31 | S=C1SC(=Nc2ccccc2)C(=Nc2ccccc2)N1c1ccccc1 | -21.1% | -15.9% | 6.7% | -37.1% | -19.5% | -20.6%
32 | CCN(CC)C(=O)C(C)n1cc(C)c(=O)[nH]c1=O (configuration not stated) | -32.2% | -39.2% | -19.9% | 5.35% | -2.55% | -3.85%
33 | CC1(C)Cc2[nH]c3ccccc3c(=O)c2-c2nc3ccccc3c(=O)n21 | -5.35% | 6.05% | 4.8% | -35.6% | -2.2% | -12.9%
34 | CC/C(C)=N/NS(C)(=O)=O | 12.8% | -7.55% | -0.35% | 2.25% | -44.8% | -10.9%
35 | N#Cc1ccccc1OCCCCOc1ccccc1C#N | 8.7% | 14% | 15.2% | 14.2% | 18.7% | 16.1%
36 | CC(O)C(C)(C)[N+](=O)[O-] (configuration not stated) | 0.45% | -1.55% | -7% | -4.25% | 2.8% | 1.75%
37 | Cc1nc(C(=O)O)c2ccccc2n1 | -2.8% | 2.45% | -8.05% | 3.6% | -9.65% | 4.6%
38 | CC(C)CN(CC(C)C)C(=S)[S-].CC(C)CN(CC(C)C)C(=S)[S-].[Zn] | 54.5% | 12.7% | 55% | 21.4% | 4.65% | 32.4%
39 | COc1nc2c(c(O)cn2C2OCC(OC(C)=O)C(OC(C)=O)C2OC(C)=O)c(=O)n1C (configuration not stated) | -1.65% | -5.9% | -25.8% | -2.75% | -1% | 15.8%
40 | Cc1ccc(C(=O)/C=C/c2ccc3c(c2)OCO3)c(C)c1 | 39.9% | 21.8% | 52.6% | -6.7% | 47.5% | 33.3%
41 | COc1c2occc2c(S(=O)(=O)O)c2ccc(=O)oc12 | -12.5% | 4.05% | 6.45% | 3.75% | -40.6% | 2.7%
42 | COc1ccc(C(C)c2cc3c(cc2OC)OCO3)cc1OC (configuration not stated) | -4.95% | -6.7% | 11.1% | 5.2% | 16.9% | 25.3%
